# According to the supplement of paper PMC8387472:
# Structures can show the parent of a compound that is named as a salt. ± gives the standard deviation of the averaged measurements.
# Tested on: mESC LDLR-Dup GFP reporter (SpCas9 MH-deletion repair)
# Test: fraction of GFP+ cells relative to DMSO control (fold change); higher = more MH-deletion repair to in-frame LDLR (or more editing)
# Details: 2 µM; 7 days post-transfection
row,SMILES,fraction of GFP+ cells
1,Cn1c(CCCC(=O)O)nc2cc(N(CCCl)CCCl)ccc21 [Bendamustine HCl],1.26 ± 0.33
2,C/C=C(\C)C(=O)N[C@@H](c1ccccc1)[C@@H](O)C(=O)O[C@H]1C[C@@]2(O)[C@@H](OC(=O)c3ccccc3)[C@@H]3[C@]4(OC(C)=O)CO[C@@H]4C[C@H](O)[C@@]3(C)C(=O)[C@H](OC(C)=O)C(=C1C)C2(C)C [Cephalomannine],1.54 ± 0.41
3,COc1ccc2c(c1)/C(=C/c1cnc[nH]1)C(=O)N2,1.29 ± 0.051
4,O=P1(NCCCl)OCCCN1CCCl (stereo not given) [Ifosfamide],1.11 ± 0.34
5,O=C(O)CCCc1ccc(N(CCCl)CCCl)cc1 [Chloroambucil],2.44 ± 0.046
6,CCN1CCN(C(=O)Cc2ccc(Nc3ncc(F)c(Nc4ccc(C(=O)Nc5ccccc5Cl)cc4)n3)cc2)CC1 [Aurora A Inhibitor I],0.548 ± 0.13
7,Cc1cc(SCc2sc(-c3ccc(C(F)(F)F)c(F)c3)nc2C)ccc1OCC(=O)O,1.72 ± 0.64
8,CCn1cc(C(=O)O)c(=O)c2cc3c(cc21)OCO3 [Oxolinic acid],0.941 ± 0.23
9,NC(=O)c1cc(N2CC2)c([N+](=O)[O-])cc1[N+](=O)[O-],1.43 ± 0.66
10,COc1ccc2c(c1)[nH]c1c(C)nccc12 [harmine hydrochloride],1.1 ± 0.11
11,C[C@H]1CCC/C=C/[C@@H]2C[C@H](O)C[C@H]2[C@H](O)/C=C/C(=O)O1 [Brefeldin A],0.627 ± 0.22
12,C/C(O)=C(\C#N)C(=O)Nc1cc(Br)ccc1Br,1.04 ± 0.32
13,CN1CCN(c2ccc([N+](=O)[O-])c3no[n+]([O-])c23)CC1,1.37 ± 0.088
14,O=P1(N(CCCl)CCCl)NCCCO1 (stereo not given) [Cyclophosphamide Monohydrate],1.78 ± 0.27
15,COC[C@H]1OC(=O)c2coc3c2[C@@]1(C)C1=C(C3=O)[C@@H]2CCC(=O)[C@@]2(C)C[C@H]1OC(C)=O [Wortmannin],0.685 ± 0.098
